From PubChem BioAssay (NCATS)
Records with an inconclusive call do not appear. Calls of active or inactive are those of the source. The call rests on the fitted dose curve; in most records, active means well fitted inhibition curve with a large enough effect; inconclusive means small, poorly fitted or top-dose-only effect; inactive means flat fitted curve, though single readings scatter.

What was measured:
Assay in all cases: qHTS profiling for inhibitors of Plasmodium falciparum proliferation (AID 504749); further: nearly all actives have a fitted effect of over 60% in size
Details in all cases: P. falciparum in erythrocytes, SYBR Green DNA, 72 h; series mostly up to 28.7 µM
[1] = test system: CP247
Outline: (§1)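 SYBR Green fluorescence of parasite DNA, read after lysis and overnight dark incubation, measured growth over 72 h in erythrocyte culture at 0.3% parasitemia and 2.5% hematocrit. Data normalised to DMSO and 0.29 uM artemisinin, with plate-drift correction.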

[2] = test system: CP250
Outline: as §1

[3] = test system: CP252
Outline: as §1

[4] = test system: CP256
Outline: as §1

[5] = test system: CP260
Outline: as §1

[6] = test system: CP262
Outline: as §1

[7] = test system: CP265
Outline: as §1

[8] = test system: CP266
Outline: as §1

[9] = test system: CP268
Outline: as §1

[10] = test system: CP269
Outline: as §1

[11] = test system: CP286
Outline: as §1

[12] = test system: CP291
Outline: as §1

[13] = test system: CP297
Outline: as §1

[14] = test system: CP305
Outline: as §1

[15] = test system: CP315
Outline: as §1

[16] = test system: CP325
Outline: as §1

[17] = test system: CP329
Outline: as §1

[18] = test system: CP335
Outline: as §1

[19] = test system: DFO2036
Outline: as §1

[20] = test system: DIV14
Outline: as §1

[21] = test system: DIV17
Outline: as §1

[22] = test system: Dd2
Outline: as §1

[23] = test system: ECU
Outline: as §1

[24] = test system: FAB9
Outline: as §1

[25] = test system: GB4
Outline: as §1

[26] = test system: HB3
Outline: as §1

[27] = test system: ICS
Outline: as §1

[28] = test system: JCK
Outline: as §1

[29] = test system: N140
Outline: as §1

[30] = test system: P93_24
Outline: as §1

[31] = test system: P94_40
Outline: as §1

[32] = test system: PAD
Outline: as §1

[33] = test system: PC15
Outline: as §1

[34] = test system: PC26
Outline: as §1

[35] = test system: PC49
Outline: as §1

[36] = test system: SC27B
Outline: as §1

[37] = test system: TAB109
Outline: as §1

[38] = test system: TAB113
Outline: as §1

[39] = test system: TAB165
Outline: as §1

[40] = test system: W2
Outline: as §1

Measured: Potency

Cc1cn([C@H]2C[C@H](N=[N+]=[N-])[C@H](CO)O2)c(=O)[nH]c1=O
inactive: [1] | [2] | [3] | [4] | [5] | [6] | [7] | [8] | [9] | [10] | [11] | [12] | [13] | [14] | [15] | [16] | [17] | [18] | [19] | [20] | [21] | [22] | [23] | [24] | [25] | [26] | [27] | [28] | [29] | [30] | [31] | [32] | [33] | [34] | [35] | [36] | [37] | [38] | [39] | [40]
